For 13 compounds, Potency and outcome results are on record in PubChem BioAssay (NCATS).

A short description of assay [1]: Primary qHTS for inhibitors of La Crosse Virus (LACV) - induced cell death in SH-SY5Y cells (AID 1508616). Further: potency means the concentration at half of the fitted maximal effect. The method, boiled down:
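Rescue of virus-induced death was read as ATPLite luminescence after 6 days at 37C, scaled between DMSO wells with LACV and without virus. Cells were SH-SY5Y, 6000/well, infected at 0.01 MOI after compound addition.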

Assay [2] has as its target Calcium and integrin-binding protein 1 (Homo sapiens) (UniProt Q99828). Description: Confirmatory qHTS for Identification of Calcium Integrin Binding Protein 1 (CIB1) Competitor (AID 1508617). Further: nearly all actives have a fitted effect of over 65% in size. The method, boiled down: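 FP competition: CIB1-GST (1 uM final) in 5 mM HEPES pH 7.4, 125 mM NaCl, 5 mM CaCl2, 0.01% Tween20 preincubated 15 min RT with compounds (up to 114 uM), then FITC-alphaIIb peptide (100 nM), 15 min RT; Ex 480/Em 540.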
For orientation: In qHTS, concentration-response curves come from the screen itself.

A short description of assay [3]: Primary qHTS for small molecule stabilizers of the endoplasmic reticulum resident proteome: Secreted ER Calcium Modulated Protein (SERCaMP) assay (AID 1508630). Further: potency means the concentration at half of the fitted maximal effect. The method, boiled down:
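The SH-SY5Y reporter protocol was run at 3 concentrations up to 38.3 uM (primary) or 11 concentrations (follow-up): 16 h compound, 100 nM thapsigargin for 4 h, then extracellular luciferase luminescence.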

Assay [4] has as its target Cytochrome P450 2D6 (Homo sapiens) (UniProt P10635). Kind of assay: Cytochrome P450 family 2 subfamily D member 6 (CYP2D6) small molecule antagonists: luciferase biochemical (cell-free) qHTS assay (AID 1645840; active means well fitted curve in the direction sought with a large enough effect in the repeat runs; an effect the other way counts as inactive or inconclusive; further: nearly all actives have a fitted effect of over 55% in size; further: potency means the concentration at half of the fitted maximal effect). The method, boiled down:
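P450-Glo CYP2D6 system: proluciferin substrate converted by enzyme to luciferin, read by luminescence proportional to activity. Enzyme-substrate mix with compound 10 min at room temperature, then NADPH regeneration 1 h before detection reagent.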

Assay [5] addresses Cytochrome P450 2C9 (Homo sapiens) (UniProt P11712). Description: Cytochrome P450 family 2 subfamily C member 9 (CYP2C9) small molecule antagonists: luciferase biochemical (cell-free) qHTS assay (AID 1645842; active means well fitted curve in the direction sought with a large enough effect in the repeat runs; an effect the other way counts as inactive or inconclusive; further: nearly all actives have a fitted effect of over 55% in size; further: potency means the concentration at half of the fitted maximal effect). The method, boiled down: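 P450-Glo CYP2C9 system: proluciferin substrate with enzyme in mix containing 0.4% BSA, 10 min at room temperature, then NADPH regeneration solution added and incubated 1 h at 37C. Detection reagent stopped reaction; luminescence read after 20 min as RLU.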

Assay [6] can be described thus: Primary qHTS for inhibitors of nuclear receptor binding SET domain protein 2 (NSD2) in an isogenic RCH-ACV NSD2 p.E1099K mutant (9B) (AID 1645876). Further: nearly all actives have a fitted effect of over 70% in size. Further: potency means the concentration at half of the fitted maximal effect.
Assay [7] can be described thus: Primary qHTS for inhibitors of nuclear receptor binding SET domain protein 2 (NSD2) in an RCH-ACV wild type WT cells (2C) (AID 1645877). Further: nearly all actives have a fitted effect of over 70% in size. Further: potency means the concentration at half of the fitted maximal effect.
The target in assay [8] is Calcium and integrin-binding protein 1 (Homo sapiens) (UniProt Q99828). Description: Primary qHTS for Identification of Calcium Integrin Binding Protein 1 (CIB1) Competitor (AID 1508620). Further: top concentration of the series differs between compounds. The method, boiled down: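 Fluorescence polarization competition: GST-tagged CIB1 (1 uM final) preincubated with compound 15 min at room temperature, then FITC-labelled alphaIIb peptide (100 nM final) added. After 15 min at room temperature, polarization read at Ex 480/Em 540.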

Assay [9] is described as follows: Confirmatory qHTS for small molecule stabilizers of the endoplasmic reticulum resident proteome: Secreted ER Calcium Modulated Protein (SERCaMP) assay (AID 1508628). Further: series mostly up to about 76 µM; nearly all actives have a fitted effect of over 40% in size. The method, boiled down:
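Reporter secretion upon ER calcium depletion (100 nM thapsigargin, 4 h, 37C) is measured as medium luminescence with coelenterazine, after 16 h compound pretreatment of SH-SY5Y-GLuc-SERCaMP cells; primary at three concentrations up to 38.3 uM, follow-up at 11 (up to 76.6 uM).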

Assay [10] in a line: A High-Content qHTS Against Drug Library for the Identification of Small Molecules that Inhibit DYT1 Early Onset Primary Dystonia-Associated Cell Pathology (AID 1645839; calls by dose curve; further: series mostly up to about 46 µM). The method, boiled down: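 Cells were seeded and left for 24 h, then dosed with compound alongside tetracycline induction of mutant EGFP-TorsinA. They were incubated for 48 h, fixed in 4% paraformaldehyde, permeabilized and imaged for mislocalization (%pathology) and cell count.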

For assay [11], the target named is Calcium and integrin-binding protein 1 (Homo sapiens) (UniProt Q99828). Description: Validation qHTS for Identification of Calcium Integrin Binding protein 1 (CIB1) Competitor (AID 1508618). The method, boiled down: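 Fluorescence polarization with 1 uM CIB1-GST and 100 nM FITC-alphaIIb peptide in HEPES pH 7.4, NaCl, 5 mM CaCl2, Tween20. Compounds at up to 114 uM final, preincubated with protein 15 min; read after 15 min more at RT.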

Assay [12] concerns the target Papain (Carica papaya) (UniProt P00784). Kind of assay: Primary qHTS assay for inhibitors of the protease papain (AID 1645873).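 Further: papain turnover of Z-FR-AMC read as the AMC fluorescence gain over 10 min; series mostly up to about 50 µM.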
The target in assay [13] is Rap guanine nucleotide exchange factor 3 (Homo sapiens) (UniProt O95398). Kind of assay: Confirmatory qHTS for antagonist of cAMP-regulated guanine nucleotide exchange factor 3 (EPAC1) (AID 1645880). Further: nearly all actives have a fitted effect of over 55% in size. The method, boiled down:
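Released BODIPY-GDP fluoresces less than Rap1-bound BODIPY-GDP; the signal is followed at 480/540 nm at 5-min intervals over 30 min, after 5 min at room temperature. Reactions contain 100 nM EPAC1, 250 nM RAP1B-BODIPY-GDP and 50 uM GDP; results are normalized to ATA and DMSO.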

Assay [14] has the same target. Description: Confirmatory qHTS for agonist of cAMP-regulated guanine nucleotide exchange factor 3 (EPAC1) (AID 1645881).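 Further: EPAC1 catalysed release of BODIPY-GDP from Rap1B seen as fluorescence loss; nearly all actives have a fitted effect of over 75% in size.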
For assay [15], the target named is Rap guanine nucleotide exchange factor 4 (Homo sapiens) (UniProt Q8WZA2). Description: Confirmatory qHTS for agonist of cAMP-regulated guanine nucleotide exchange factor 4 (EPAC2) (AID 1645884).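 Further: nucleotide exchange releases bodipy-GDP from Rap1 and this lowers its fluorescence; nearly all actives have a fitted effect of over 65% in size.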
For assay [16] the target is unchanged. Description: Confirmatory qHTS for antagonist of cAMP-regulated guanine nucleotide exchange factor 4 (EPAC2) (AID 1645885). Further: nearly all actives have a fitted effect of over 25% in size. Further: potency means the concentration at half of the fitted maximal effect.
The target in assay [17] is Rap guanine nucleotide exchange factor 3 (Homo sapiens) (UniProt O95398). Kind of assay: Counterscreen qHTS for antagonist of cAMP-regulated guanine nucleotide exchange factor 3 (EPAC1) (AID 1645888). The method, boiled down: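 Rap1B–BODIPY-GDP (250 nM) with 50 uM GDP; compounds pin-transferred to 9.74 nM–152 uM final (activator) or from 7.32 nM upwards (inhibitor). Fluorescence Ex/Em 480/540 nm read at 5 and 30 min, then after adding cAMP or buffer, at room temperature.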
(Counterscreens check selectivity or assay interference.)

Results filed as inconclusive are left out. Some structures have more than one record in an assay (separate samples or runs), and their calls can disagree. Activity calls are given as the source filed them. Unless noted, the call rests on the fitted dose curve; in most records, active means well fitted curve in the direction sought with a large enough effect; inconclusive means small, poorly fitted or top-dose-only effect, or another doubt; inactive means no such curve, though single readings can be large; an effect the other way counts as inactive or inconclusive.

Rap guanine nucleotide exchange factor 3 (Homo sapiens), sequence (O95398 whole entry, looked up): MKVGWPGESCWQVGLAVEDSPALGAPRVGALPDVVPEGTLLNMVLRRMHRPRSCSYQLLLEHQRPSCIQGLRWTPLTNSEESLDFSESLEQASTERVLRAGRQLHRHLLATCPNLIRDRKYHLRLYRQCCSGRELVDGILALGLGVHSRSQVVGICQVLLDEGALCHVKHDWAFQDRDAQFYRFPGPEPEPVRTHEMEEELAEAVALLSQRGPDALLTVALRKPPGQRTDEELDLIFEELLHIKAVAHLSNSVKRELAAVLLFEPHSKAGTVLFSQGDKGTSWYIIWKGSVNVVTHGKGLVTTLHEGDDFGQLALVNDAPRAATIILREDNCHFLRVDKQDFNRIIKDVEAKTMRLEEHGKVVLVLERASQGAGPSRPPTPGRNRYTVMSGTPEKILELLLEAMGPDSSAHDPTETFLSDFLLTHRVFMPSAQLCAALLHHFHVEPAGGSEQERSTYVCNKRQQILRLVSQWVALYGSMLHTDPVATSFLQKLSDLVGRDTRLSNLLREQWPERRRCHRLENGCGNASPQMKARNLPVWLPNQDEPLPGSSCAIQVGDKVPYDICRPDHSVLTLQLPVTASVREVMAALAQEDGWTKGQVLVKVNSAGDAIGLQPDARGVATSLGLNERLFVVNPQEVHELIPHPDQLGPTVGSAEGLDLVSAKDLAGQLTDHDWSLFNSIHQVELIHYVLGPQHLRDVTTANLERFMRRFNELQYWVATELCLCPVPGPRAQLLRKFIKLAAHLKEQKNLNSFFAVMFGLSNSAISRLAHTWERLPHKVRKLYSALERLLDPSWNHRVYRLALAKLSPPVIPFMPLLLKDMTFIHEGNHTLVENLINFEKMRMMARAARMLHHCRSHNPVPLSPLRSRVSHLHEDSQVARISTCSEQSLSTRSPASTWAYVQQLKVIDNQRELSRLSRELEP
Cytochrome P450 2C9 (Homo sapiens), sequence (P11712 whole entry, looked up): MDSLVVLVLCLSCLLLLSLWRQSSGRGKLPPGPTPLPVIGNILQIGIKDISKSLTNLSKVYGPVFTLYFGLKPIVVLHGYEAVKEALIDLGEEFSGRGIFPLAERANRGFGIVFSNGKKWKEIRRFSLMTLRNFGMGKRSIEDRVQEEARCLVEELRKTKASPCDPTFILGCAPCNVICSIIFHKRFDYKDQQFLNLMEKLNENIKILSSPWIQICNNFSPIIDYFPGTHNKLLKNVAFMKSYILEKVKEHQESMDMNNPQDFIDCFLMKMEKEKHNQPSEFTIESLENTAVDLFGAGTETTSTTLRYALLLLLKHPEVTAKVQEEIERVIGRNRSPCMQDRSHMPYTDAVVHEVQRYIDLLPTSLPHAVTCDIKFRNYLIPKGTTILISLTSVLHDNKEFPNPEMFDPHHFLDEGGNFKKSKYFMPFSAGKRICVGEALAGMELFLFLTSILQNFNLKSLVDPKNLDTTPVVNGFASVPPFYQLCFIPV
Papain (Carica papaya), sequence (P00784 whole entry, looked up): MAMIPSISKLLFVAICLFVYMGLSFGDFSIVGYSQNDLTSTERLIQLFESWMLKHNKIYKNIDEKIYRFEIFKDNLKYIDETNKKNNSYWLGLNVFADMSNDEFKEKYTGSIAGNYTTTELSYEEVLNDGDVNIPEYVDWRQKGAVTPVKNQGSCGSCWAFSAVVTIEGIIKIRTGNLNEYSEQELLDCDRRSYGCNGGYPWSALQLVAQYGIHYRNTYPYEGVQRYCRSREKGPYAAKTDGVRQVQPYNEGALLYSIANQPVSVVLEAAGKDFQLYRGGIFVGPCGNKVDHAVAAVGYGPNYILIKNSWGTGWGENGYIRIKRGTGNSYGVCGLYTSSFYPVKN
Cytochrome P450 2D6 (Homo sapiens), sequence (P10635 whole entry, looked up): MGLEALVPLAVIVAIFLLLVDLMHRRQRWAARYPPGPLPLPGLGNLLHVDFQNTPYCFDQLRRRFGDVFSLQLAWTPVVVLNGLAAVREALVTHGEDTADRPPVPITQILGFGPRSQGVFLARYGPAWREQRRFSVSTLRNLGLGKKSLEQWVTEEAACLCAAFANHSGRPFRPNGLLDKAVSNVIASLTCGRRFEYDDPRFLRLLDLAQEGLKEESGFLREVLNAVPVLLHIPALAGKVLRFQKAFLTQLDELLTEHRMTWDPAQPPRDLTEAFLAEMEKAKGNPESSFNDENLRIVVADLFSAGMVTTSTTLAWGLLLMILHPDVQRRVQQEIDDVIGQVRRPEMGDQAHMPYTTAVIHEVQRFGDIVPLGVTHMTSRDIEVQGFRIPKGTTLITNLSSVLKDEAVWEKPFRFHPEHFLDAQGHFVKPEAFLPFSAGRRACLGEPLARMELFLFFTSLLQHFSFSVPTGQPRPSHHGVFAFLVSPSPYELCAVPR
Calcium and integrin-binding protein 1 (Homo sapiens), sequence (Q99828 whole entry, looked up): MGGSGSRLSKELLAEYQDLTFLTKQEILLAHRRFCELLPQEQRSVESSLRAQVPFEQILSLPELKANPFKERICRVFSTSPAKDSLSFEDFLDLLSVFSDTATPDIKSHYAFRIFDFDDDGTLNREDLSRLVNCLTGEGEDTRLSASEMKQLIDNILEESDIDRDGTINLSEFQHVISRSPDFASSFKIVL
Rap guanine nucleotide exchange factor 4 (Homo sapiens), sequence (Q8WZA2 whole entry, looked up): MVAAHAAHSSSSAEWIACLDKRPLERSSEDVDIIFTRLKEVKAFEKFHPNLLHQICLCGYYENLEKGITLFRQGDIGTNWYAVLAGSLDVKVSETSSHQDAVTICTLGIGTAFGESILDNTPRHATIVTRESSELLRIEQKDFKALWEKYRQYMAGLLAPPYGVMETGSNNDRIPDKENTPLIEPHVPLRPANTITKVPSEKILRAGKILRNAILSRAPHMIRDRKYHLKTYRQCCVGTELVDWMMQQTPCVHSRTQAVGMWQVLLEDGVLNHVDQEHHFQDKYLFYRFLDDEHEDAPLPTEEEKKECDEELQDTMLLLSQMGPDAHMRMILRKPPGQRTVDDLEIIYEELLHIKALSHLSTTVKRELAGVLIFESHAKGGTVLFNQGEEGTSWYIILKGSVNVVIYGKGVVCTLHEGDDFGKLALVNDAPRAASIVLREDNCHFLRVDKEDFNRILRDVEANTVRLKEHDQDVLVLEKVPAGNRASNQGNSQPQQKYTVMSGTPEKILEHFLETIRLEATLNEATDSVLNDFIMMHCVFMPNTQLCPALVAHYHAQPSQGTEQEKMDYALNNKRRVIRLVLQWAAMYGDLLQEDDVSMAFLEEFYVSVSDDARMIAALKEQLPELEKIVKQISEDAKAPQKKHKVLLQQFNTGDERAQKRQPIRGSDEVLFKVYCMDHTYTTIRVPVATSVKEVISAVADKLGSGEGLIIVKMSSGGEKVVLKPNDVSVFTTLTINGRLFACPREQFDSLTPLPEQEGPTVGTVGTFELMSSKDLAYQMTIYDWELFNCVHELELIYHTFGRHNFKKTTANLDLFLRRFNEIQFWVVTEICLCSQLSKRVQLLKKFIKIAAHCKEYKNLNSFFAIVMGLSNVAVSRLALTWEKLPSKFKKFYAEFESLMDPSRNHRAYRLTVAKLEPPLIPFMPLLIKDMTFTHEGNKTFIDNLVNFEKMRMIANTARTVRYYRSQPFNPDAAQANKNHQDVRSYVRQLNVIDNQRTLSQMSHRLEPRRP

For the compound `CCCCCCCCCCCCCCCC[N+](C)(C)CCN(Cc1ccc(OC)cc1)c1ncccn1`, the Potency result in assay [1], in assay [2] and in [3] was “inactive” in each case. Besides, the Potency in assay [4] is 5490 nM (active); in assay [5], 24500 nM (active); in [6] it was 668 nM (active); in assay [7], 750 nM (active).

As for `CN1[C@@H]2CC[C@H]1CC(OC(=O)c1c[nH]c3ccccc13)C2` (stereo partly specified), the Potency result in assay [1], in [8], in [9], in assay [10], in assay [5] and in assay [6] was “inactive” throughout. Also, the Potency entry in [7] was “inactive”. For the same compound, the Potency is 35500 nM (active) in assay [3] and 12300 nM (active) in assay [4].

With `C1CCc2nnnn2CC1`, the Potency result in assay [1], in assay [3] and in assay [12] was “inactive” in each case. Also, in [11], the result was inactive.

For the compound `CNCCC(Oc1ccccc1C)c1ccccc1` (stereo unspecified), the Potency result in assay [1] and in [3] was “inactive” each time. In addition, the result in assay [11] was inactive.

`CC(C)C[C@H]1C(=O)N2CCC[C@H]2[C@]2(O)O[C@](NC(=O)[C@@H]3C=C4c5cccc6[nH]c(Br)c(c56)C[C@H]4N(C)C3)(C(C)C)C(=O)N12`: the Potency result in [1], in assay [4], in [13], in [15] and in assay [16] was “inactive” throughout. Moreover, the outcome in assay [11] and in assay [14] was inactive. In assay [5], the Potency is 3380 nM (active).

As for `CCCn1c(=O)[nH]c(=O)c2[nH]cnc21`, the Potency result in assay [1], in assay [3] and in assay [12] was “inactive” throughout. The outcome in [11] was inactive.

For the compound `CN1C2CCC1CC(OC(=O)c1c[nH]c3ccccc13)C2` (stereo unspecified), the Potency entry in assay [1] and in [12] was “inactive” throughout. For the same compound, the result in assay [11] was inactive.

As to `c1ccc(-c2ccc(C(c3ccccc3)n3ccnc3)cc2)cc1` (stereo unspecified), the Potency entry in assay [1], in [8], in assay [9], in assay [13] and in [15] was “inactive” each time. For the same compound, the Potency is 246 nM (active) in [4]; 24.5 nM (active) in [5]; 21100 nM (active) in assay [6]; 13300 nM (active) in assay [7]; 13.9 µM (active) and inactive in [16]. Besides, the result in assay [14] and in assay [17] was inactive.

On to `CC(CCc1ccccc1)NCC(O)c1ccc(O)c(C(N)=O)c1` (stereo unspecified), for which the Potency entry in assay [1], in assay [8], in assay [12], in assay [6] and in assay [7] was “inactive” throughout. For the same compound, the result in assay [11] was inactive.

As to `CN(C)C(=S)SC(=S)N(C)C`, the Potency entry in [1], in assay [8], in assay [9], in assay [10] and in [4] was “inactive” in each case. Also, the Potency in assay [6] was 2110 nM (active); in assay [7], 2990 nM (active).

On to `CC1(C)CCC(NC(=O)[C@@H](N)CCC(=O)O)CC1`, for which the Potency entry in [1], in assay [3] and in [12] was “inactive” throughout. Moreover, the result in assay [11] was inactive.

`CC(=O)O[C@H]1C[C@@H]2CC[C@@H]3[C@H](CC[C@@]4(C)[C@H]3C[C@H]([N+]3(C)CCCCC3)[C@@H]4OC(C)=O)[C@@]2(C)C[C@@H]1[N+]1(C)CCCCC1`: the Potency entry in [1], in assay [3] and in [12] was “inactive” in each case. Besides, in assay [11], the result was inactive.

Take `COc1cc2c(cc1O)CC[C@@H]1[C@@H]2CC[C@]2(C)[C@@H](O)CC[C@@H]12`: the figures for the Potency in assay [1], in assay [6] and in assay [7] were 631 nM (active), 742 nM (active) and 590 nM (active), respectively. Also, the outcome in assay [11] and in assay [14] was inactive. Moreover, the Potency result in [3], in [12], in assay [13], in assay [15] and in [16] was “inactive” in each case.
